# Results reported in PubChem BioAssay (Tox21).
# Results filed as inconclusive are left out. Active and inactive are the calls of the source. Calls come from the whole dose curve.
# Target: Peroxisome proliferator-activated receptor delta (Homo sapiens) (UniProt Q03181)
# Assay: qHTS assay to identify small molecule agonists of the peroxisome proliferator-activated receptor delta (PPARd) signaling pathway (AID 743212)
# Details: HEK293H PPARd-UAS-bla, beta-lactamase FRET ratio, 17 h; series mostly up to 62.6 µM
# Excerpt: U.S. Tox21 Program National Center for Advancing Translational Sciences [NCATS] NIH Chemical Genomics Center [NCGC] U.S. Environmental Protection Agency [EPA] National Institutes of Environmental Health Sciences [NIEHS] National Toxicology Program [NTP] U.S. Food and Drug Administration [FDA] Tox21 Assay Overview: The peroxisome proliferator-activated receptors (PPARs) are lipid-activated transcription factors of the nuclear receptor superfamily with three distinct subtypes namely PPAR alpha, PPAR delta (PPARd) and PPAR gamma. All these subtypes heterodimerizes with Retinoid X receptor (RXR) and have different physiological functions. […] To identify the compounds that activate PPAR-delta signaling, GeneBLAzer PPAR delta UAS-bla HEK293H cell line (Invitrogen, Carlsbad, CA, USA) containing a beta-lactamase reporter gene under the control of an Upstream Activator Sequence (UAS) was used to screen the Tox21 compound library.
# Tox21 Assay Protocol Summary: PPARd-bla cells were dispensed at 3000 cells/6uL/well in 1536-well black wall/clear bottom plates using a Multidrop Combi (Thermo Fisher Scientific, Waltham, MA) dispenser. After the assay plates were incubated at 37 C and 5% CO2 for 5 h, 23 nL of compounds dissolved in DMSO, positive controls or DMSO only was transferred to the assay plate by a Pintool station (Kalypsys, San Diego, CA). The assay plates were incubated at 37C for 17 h. After 1 uL of LiveBLAzerTM B/G FRET substrate was added using a Bioraptr Flying Reagent Dispenser (FRD) workstation (Beckman Coulter, Indianapolis, IN, USA), the plates were incubated at room temperature for 2 h, and fluorescence intensity was measured by an Envision plate reader (PerkinElmer, Shelton, CT).
# Chain of Peroxisome proliferator-activated receptor delta (Homo sapiens) (Q03181 whole entry, looked up): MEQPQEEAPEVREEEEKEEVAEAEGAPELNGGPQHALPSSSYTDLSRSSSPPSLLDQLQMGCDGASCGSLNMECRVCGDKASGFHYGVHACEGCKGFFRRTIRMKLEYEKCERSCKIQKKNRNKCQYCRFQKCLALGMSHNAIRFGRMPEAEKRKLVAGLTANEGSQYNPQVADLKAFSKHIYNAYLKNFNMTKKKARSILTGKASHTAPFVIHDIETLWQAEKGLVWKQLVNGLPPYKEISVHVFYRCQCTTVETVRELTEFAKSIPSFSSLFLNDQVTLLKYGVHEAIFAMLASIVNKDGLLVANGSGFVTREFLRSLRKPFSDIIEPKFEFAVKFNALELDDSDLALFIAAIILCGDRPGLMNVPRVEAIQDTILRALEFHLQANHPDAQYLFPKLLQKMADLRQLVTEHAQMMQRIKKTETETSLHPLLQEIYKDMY
row,Compound,outcome
1,CCC(=O)OC(C)(C)C1CC=C(C)CC1 (stereo not given),inactive
2,CC(C)(C)c1ccc(S)cc1,inactive
3,c1ccc(-c2nc[nH]c2-c2ccccc2)cc1,inactive
4,Nc1nc(N)c(-c2ccccc2)s1,inactive
5,OC(CCN1CCCCC1)(c1ccccc1)C1CCCCC1 (stereo not given),inactive
6,CCCCOC(=O)c1ccccc1C(=O)OCC(CC)CCCC (stereo not given),inactive
7,CCN(CC)CCNC(C(=O)OCCC(C)C)c1ccccc1 (stereo not given),inactive
8,C=CC[N+]1([C@H]2C[C@H]3[C@@H]4CC[C@H]5C[C@H](OC(C)=O)[C@@H](N6CCCCC6)C[C@]5(C)[C@H]4CC[C@]3(C)[C@H]2OC(=O)CC)CCCCC1,inactive
9,CC(=O)O[C@H]1C[C@@H]2CC[C@@H]3[C@H](CC[C@@]4(C)[C@H]3C[C@H]([N+]3(C)CCCCC3)[C@@H]4OC(C)=O)[C@@]2(C)C[C@@H]1N1CCCCC1,inactive
10,O=C(O)[C@@H]1[C@H]2C[C@H]3c4[nH]c5ccccc5c4CCN3C[C@@H]2CC[C@@H]1O,inactive
11,N=C(N=C(N)N)N1CCOCC1,inactive
12,CCCC(=O)OCC,inactive
13,COc1cc(C(C)(C)C)c(O)c(C(C)(C)C)c1,inactive
14,CCc1nn(C2CCCCC2)c2cc(C3(C#N)CCC(C(=O)O)CC3)ccc12 (stereo not given),inactive
15,COc1ccc([C@@H]2Sc3ccccc3N(CCN(C)C)C(=O)[C@@H]2OC(C)=O)cc1,inactive
16,C=C(C)C(=O)OCCN(C)C,inactive
17,N[C@H]1C(O)O[C@H](CO)[C@H](O)[C@@H]1O (stereo not given in full),inactive
18,CC(C)c1ccc2c(C(C)C)cc(C(C)C)c(S(=O)(=O)O)c2c1,inactive
19,CC(=O)OCCc1ccccc1,inactive
20,CC1(C)CCC(C)(C)c2cc(NC(=O)c3ccc(C(=O)O)cc3)ccc21,inactive

row,Compound,outcome
1,Oc1ccc(Sc2ccc(O)cc2)cc1,inactive
2,CCCCC(CC)COCCCN (stereo not given),inactive
3,CCOC(=O)CC(=O)c1cc(F)c(Cl)nc1Cl,inactive
4,C[C@@H](C1=C(CCN(C)C)Cc2ccccc21)c1ccccn1,inactive
5,O=C(NS(=O)(=O)/C=C/c1cccs1)c1ccc(F)cc1Br,inactive
6,CCCCCC/C=C/C=O,inactive
7,CCN1CCC[C@H]1CNC(=O)c1c(OC)ccc(Br)c1OC,inactive
8,Cc1occc1S,inactive
9,CCCCCCCCCCCCCCCBr,inactive
10,CCCCCCOC(=O)CCC,inactive
11,Cc1ccc(O)c([C@H](CCN(C(C)C)C(C)C)c2ccccc2)c1,inactive
12,Cl/C(=C\n1cncn1)c1ccc(Cl)cc1Cl,inactive
13,C1CCC2OC2C1 (stereo not given),inactive
14,CCC(C)N(C)C(=O)c1cc2ccccc2c(-c2ccccc2Cl)n1 (stereo not given),inactive
15,O=C(Cl)c1c(Cl)cccc1Cl,inactive
16,C#CCOC(=O)[C@@H](C)Oc1ccc(Oc2ncc(Cl)cc2F)cc1,inactive
17,FC(F)(F)C(F)(F)C(F)(F)C(F)(F)C(F)(F)C(F)(F)CCI,inactive
18,CC(=O)N(O)CCCCCNC(=O)CCC(=O)N(O)CCCCCNC(=O)CCC(=O)N(O)CCCCCN,inactive
19,O=C(Cl)c1ccc([N+](=O)[O-])cc1,inactive
20,CN1CCC(=C2c3ccccc3CCc3sccc32)CC1,inactive
